This excerpt belongs to a sample that is enriched for hits.
Giardia FBPA inh = inhibitors of Giardia lamblia fructose-1,6-bisphosphate aldolase; A8B2U2; purified Giardia FBPA; Potency, µM (titrated, usually from 59.6 µM), for the others: top-dose activity, negative = inhibition, usual class: inhibitors; 290,000 tested, 0.71% active; note: potency is the fitted concentration of half-maximal effect; % is set by controls: 0 for no effect and ±100 for the full control effect; nearly all actives have a fitted effect of over 55% in size
Target sequence (A8B2U2 whole entry, looked up): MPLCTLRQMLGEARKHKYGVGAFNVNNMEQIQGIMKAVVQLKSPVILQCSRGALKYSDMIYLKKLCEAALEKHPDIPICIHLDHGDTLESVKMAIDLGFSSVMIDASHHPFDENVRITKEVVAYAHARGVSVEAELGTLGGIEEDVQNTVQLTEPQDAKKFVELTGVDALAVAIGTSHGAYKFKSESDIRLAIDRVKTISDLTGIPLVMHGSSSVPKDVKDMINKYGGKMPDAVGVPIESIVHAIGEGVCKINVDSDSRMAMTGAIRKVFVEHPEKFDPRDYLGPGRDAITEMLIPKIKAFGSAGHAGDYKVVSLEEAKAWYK
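40 nM FBPA preincubated 10 min at RT with compound (up to 57.5 uM final), then substrate plus GAPDH/TPI/NAD/arsenate coupling and diaphorase/resazurin added. Fluorescence read after 20 min at RT, 525/598 nm.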
LmPK inhibitor = blocks Leishmania mexicana pyruvate kinase activity; Potency, µM (highest dose often 57.5 µM), for inactives: at the highest dose activity change, negative = inhibition, actives largely listed as inhibitors; 290,000 tested, 0.37% active; purified LmPK, Kinase-Glo ATP luminescence, 1 h; note: potency is the fitted concentration of half-maximal effect; % is set by controls: 0 for no effect and ±100 for the full control effect
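0.1 nM LmPK, 0.5 mM PEP, 0.1 mM ADP; 50 mM imidazole pH 7.2, 7 mM MgCl2, 50 mM KCl; 1 h RT. Kinase-Glo luminescence readout, normalized to no-enzyme (full inhibition) and uninhibited wells.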
RE007 growth inh = less growth of the S. pombe RE007 Vpr strain. S. pombe RE007 Vpr strain, BacTiter-Glo ATP luminescence, 24 h. Potency, µM (top dose mostly 92.2 µM), for inactives: at the highest dose activity change, negative = less growth, most hits filed as inhibitors. 360,000 tested, 0.21% active; active = well fitted falling curve with a large enough effect; inconclusive = small, poorly fitted or top-dose-only effect; inactive = no such curve, though single readings can be large or run the other way; note: potency is the fitted concentration of half-maximal effect; % is set by controls: 0 for no effect and ±100 for the full control effect; nearly all actives have a fitted effect of over 50% in size
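Fission yeast strain RE007, carrying one chromosomally integrated HIV-1 vpr copy, was seeded at OD 0.01 in PMG+AL medium with 23 nL pinned compound. After 24 h at 30 °C and 99% humidity, viability was read by BacTiter-Glo luminescence.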
Cycloheximide cs = affects cycloheximide protein synthesis inhibition readout, counter-screen; cell reporter, cycloheximide protein synthesis inhibition counterscreen; 300,000 tested, 12% active; max response, %; in the data active = max response mostly above about 13%, no sharp cut-off; inactive = mostly below about 14%; note: read at 38.3 µM for the half of the compounds with a filed dose; 0% is about no effect
Shiga toxin inh = blocks Shiga toxin action in Vero cells; Vero cells, Shiga toxin protein synthesis inhibition reporter; inhibition, % at 38.7 µM; 290,000 tested, 9.2% active; in the data active = inhibition mostly above about 28%, no sharp cut-off; inactive = mostly below about 43%; note: 0% is about no effect
Tb PYK inh = T. brucei pyruvate kinase inhibition; Q57TT1; 410,000 tested, 0.12% active; AID 624173; Potency, µM (top dose mostly 76.8 µM), for the others: at the top dose activity, negative = inhibition, most hits filed as inhibitors; TbPYK enzyme, Kinase-Glo Plus ATP luminescence, 45 min; note: potency is the fitted concentration of half-maximal effect; % is set by controls: 0 for no effect and ±100 for the full control effect; nearly all actives have a fitted effect of over 50% in size
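TbPYK + substrate in 50 mM TEA pH 7.2, 100 mM KCl, 10 mM MgCl2, 0.05% BSA, 0.01% Tween-20; cpd pinned; ADP 130 uM final; 45 min RT; Kinase-Glo Plus 10 min; luminescence endpoint.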
* hit, by the source's call; ! = not confirmed by another sample; [ ] = dose if it differs, or a comment. Unless noted, calls come from the whole dose curve; as a rule, active = well fitted curve in the direction sought with a large enough effect; inconclusive = small, poorly fitted or top-dose-only effect, or another doubt; inactive = no such curve, though single readings can be large; an effect the other way counts as inactive or inconclusive.

Screening O=C(Cc1c(F)cccc1Cl)Nc1ccccc1-c1ccccc1 returned Giardia FBPA inh 5%, LmPK inhibitor 7%, RE007 growth inh 5%, Cycloheximide cs -4, Shiga toxin inh 1 and Tb PYK inh 0%.
Cc1cc2c(s1)c1cnn(Cc3cc(C(F)(F)F)cc(Cl)c3F)c(=O)c1n2C was read as Cycloheximide cs 4 and Shiga toxin inh 15.
`O=c1[nH]c2cc3c(cc2cc1CN(Cc1ccccc1)Cc1nnnn1Cc1ccco1)OCCO3` gave Giardia FBPA inh inconclusive, LmPK inhibitor 2%, RE007 growth inh -21%, Cycloheximide cs 3, Shiga toxin inh 48 and Tb PYK inh -7%.
For O=C(OCc1nnc(-c2ccccc2)o1)c1ccc2c(c1)OCO2 the results were Giardia FBPA inh 0%, LmPK inhibitor -4%, RE007 growth inh inconclusive, Cycloheximide cs 15, Shiga toxin inh 23 and Tb PYK inh 4%.
Screening C/C(=N\NC(=O)c1ccc(N(C)C)cc1)c1cccnc1 returned Giardia FBPA inh 1%, LmPK inhibitor -2%, RE007 growth inh 11%, Cycloheximide cs 23*, Shiga toxin inh 44 and Tb PYK inh 4%.
`CCOC(=O)c1c(S(=O)(=O)NCC(=O)Nc2cccc(C)c2)c(C)n(C)c1C` gave LmPK inhibitor 9%, RE007 growth inh -3%, Cycloheximide cs -5, Shiga toxin inh -10 and Tb PYK inh 6%.
Nc1c2c(nc3sc4c(c13)CCCC4)CCCC2 was read as Giardia FBPA inh -8%, LmPK inhibitor -3%, RE007 growth inh -18%, Cycloheximide cs 26*, Shiga toxin inh 107* and Tb PYK inh -2%.
Screening Cc1cccc(C)c1NC(=O)C(c1ccc(C(F)(F)F)cc1)n1c(=O)c(-c2cc3ccccc3[nH]2)nc2ccccc21 (configuration not stated) returned RE007 growth inh 7%.
Screening COc1ccc(/C=N/NC(=O)Cn2ccnc2C)cc1OC returned Giardia FBPA inh 2%, LmPK inhibitor 3%, RE007 growth inh 8%, Cycloheximide cs -4, Shiga toxin inh -4 and Tb PYK inh -5%.
For COc1ccc(/C(C)=N/NC(=O)CNC(=O)/C=C\c2ccccc2OC)c(OC)c1 the results were Giardia FBPA inh 1%, LmPK inhibitor 0%, RE007 growth inh 5%, Cycloheximide cs 14*, Shiga toxin inh 31* and Tb PYK inh 12%.
For COc1ccc(Oc2ncc3nc(CCc4ccccc4)c(=O)n(C4CC4)c3n2)cc1 the results were Giardia FBPA inh -3% and Tb PYK inh -5%.
For Cc1cc(C)nc(Nc2ccccc2Br)n1 the results were Giardia FBPA inh -6%, LmPK inhibitor -2%, RE007 growth inh 7%, Cycloheximide cs -2, Shiga toxin inh -10 and Tb PYK inh -3%.
`COc1cccc(C2=NOC(C(=O)Nc3ccc(C(C)=O)cc3)C2)c1` (configuration not stated) gave Giardia FBPA inh 5%, LmPK inhibitor 1%, RE007 growth inh 1%, Cycloheximide cs 48*, Shiga toxin inh 53* and Tb PYK inh -3%.
O=C(Oc1ccc2ccccc2c1Cl)N1CCCCCC1 was read as Giardia FBPA inh 8%, LmPK inhibitor -10%, RE007 growth inh -28%, Cycloheximide cs 66*, Shiga toxin inh 71* and Tb PYK inh 0%.
O=C(/C=C/c1c(F)cccc1Cl)Nc1nc2ccccc2[nH]1 was read as Giardia FBPA inh 3%, LmPK inhibitor 2%, RE007 growth inh 3%, Cycloheximide cs 36*, Shiga toxin inh 81* and Tb PYK inh -6%.
Screening Cc1nc(-c2ccc(Cl)cc2)sc1C(=O)O returned Giardia FBPA inh 18%, LmPK inhibitor -4%[11.5 µM], RE007 growth inh 3%, Cycloheximide cs 25, Shiga toxin inh 91* and Tb PYK inh -1%.
`COc1cccc(C(=O)Nc2ccc3c(c2)C(=O)c2ccccc2C3=O)c1` gave Giardia FBPA inh -9%, LmPK inhibitor -3%, RE007 growth inh -1%, Cycloheximide cs 31*, Shiga toxin inh 38* and Tb PYK inh 4%.
`CCOC(=O)c1cnc2c(-c3ccccc3)c(C)nn2c1N` gave Giardia FBPA inh 4%, LmPK inhibitor 2%, RE007 growth inh -16%, Cycloheximide cs -2, Shiga toxin inh -5 and Tb PYK inh -3%.
`CN(C)c1ccc2nc3ccc(=[N+](C)C)cc-3sc2c1` gave Giardia FBPA inh inconclusive, LmPK inhibitor -26%, RE007 growth inh inconclusive, Cycloheximide cs 64*!, Shiga toxin inh 88* and Tb PYK inh inconclusive.
Cn1cc(S(=O)(=O)N2CCCC2)cc1C(=O)NCCc1ccccc1 was read as Giardia FBPA inh 9%, LmPK inhibitor 1%, RE007 growth inh 7%, Cycloheximide cs 11*, Shiga toxin inh 18 and Tb PYK inh -6%.
Cc1ccc2ccc(C3C(=O)c4ccccc4C3=O)nc2c1 was read as RE007 growth inh -7% and Tb PYK inh -1%.
Screening CC1CN(CC(O)COCc2ccc3c(c2)OCO3)CC(C)O1 (configuration not stated) returned Giardia FBPA inh -2%, LmPK inhibitor 0%, RE007 growth inh 7%, Cycloheximide cs 4, Shiga toxin inh -1 and Tb PYK inh -2%.
For COc1cccc(/C=N/Nc2nccnc2Cl)c1O the results were Giardia FBPA inh 10%, LmPK inhibitor 10µM*, RE007 growth inh 35µM*, Cycloheximide cs 13*, Shiga toxin inh 34 and Tb PYK inh inconclusive.
CC1(C(=O)Nc2ccc3c(c2)OCCO3)CN(S(C)(=O)=O)CC(=O)N1CCc1c[nH]c2ccccc12 (configuration not stated) was read as RE007 growth inh -8%.
For N/C(Cc1ccc(Cl)cc1)=N\OC(=O)c1cccc2ccccc12 the results were Giardia FBPA inh 8%, LmPK inhibitor 5%, RE007 growth inh inconclusive, Cycloheximide cs 23*, Shiga toxin inh 37 and Tb PYK inh -25%.
COc1ccc(C)cc1NC(=O)C1CCN(S(=O)(=O)c2ccc3c(c2)C(C)(C)C(=O)N3C)CC1 was read as Giardia FBPA inh 0%, LmPK inhibitor -1%, RE007 growth inh -4%, Cycloheximide cs -3, Shiga toxin inh -3 and Tb PYK inh 0%.
O=C(CO)[C@@H](O)C(O)[C@@H](O)CO (some centres not stated) was read as Giardia FBPA inh 3%, Cycloheximide cs -3, Shiga toxin inh -3 and Tb PYK inh 5%.
`Cc1cccc(NC(=O)CSc2nccn2Cc2ccco2)c1` gave LmPK inhibitor -8%, RE007 growth inh -4%, Cycloheximide cs 62*, Shiga toxin inh 91* and Tb PYK inh 2%.
`O=C(Cc1ccccc1)N/N=C/c1cc(Br)cs1` gave Giardia FBPA inh 7%, LmPK inhibitor -7%, RE007 growth inh 3%, Cycloheximide cs 14*, Shiga toxin inh 17 and Tb PYK inh -3%.
